S1P1 agonist = activates the human S1P1 receptor. activation, % at 4.5 µM. AID 1044, 2008. S1P1 agonist cell-based reporter assay. hit rate 1.5% among 16,000; in the data active = activation above about 80%
TLR4-MyD88 inh = inhibitors of human TLR4-MyD88 binding. Toll-like receptor 4 (Homo sapiens), O00206. Cell-based TLR4-MyD88 binding inhibition assay. inhibition, % at 10 µM. hit rate 0.06% among 16,000. AID 811, 2007; in the data active = inhibition above about 45%
Target sequence (O00206 whole entry, looked up): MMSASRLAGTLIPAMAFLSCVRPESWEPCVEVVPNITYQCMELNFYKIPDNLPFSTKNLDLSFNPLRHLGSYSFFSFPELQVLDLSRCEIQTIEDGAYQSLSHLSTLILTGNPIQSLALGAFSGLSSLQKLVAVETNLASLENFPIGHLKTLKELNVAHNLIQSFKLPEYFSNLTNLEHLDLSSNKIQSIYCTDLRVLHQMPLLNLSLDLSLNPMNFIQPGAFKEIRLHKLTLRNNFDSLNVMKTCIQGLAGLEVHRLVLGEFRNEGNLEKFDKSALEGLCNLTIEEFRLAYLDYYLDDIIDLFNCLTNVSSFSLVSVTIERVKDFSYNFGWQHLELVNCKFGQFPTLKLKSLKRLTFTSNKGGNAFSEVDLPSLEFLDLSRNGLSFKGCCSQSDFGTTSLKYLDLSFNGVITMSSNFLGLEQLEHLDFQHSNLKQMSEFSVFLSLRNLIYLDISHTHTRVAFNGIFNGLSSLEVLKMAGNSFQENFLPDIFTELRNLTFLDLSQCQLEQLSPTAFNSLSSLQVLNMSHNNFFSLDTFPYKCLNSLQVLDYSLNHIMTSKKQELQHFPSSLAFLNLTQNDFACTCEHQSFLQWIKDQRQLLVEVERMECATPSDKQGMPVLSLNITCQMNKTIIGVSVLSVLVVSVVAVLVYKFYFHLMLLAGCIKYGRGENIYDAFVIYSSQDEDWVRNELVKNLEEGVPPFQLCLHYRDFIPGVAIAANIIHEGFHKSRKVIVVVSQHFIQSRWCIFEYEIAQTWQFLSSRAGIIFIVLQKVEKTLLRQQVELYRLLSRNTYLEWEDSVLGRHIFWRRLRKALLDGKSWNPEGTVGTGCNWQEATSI
KOR antag MB = antagonists of human kappa opioid receptor OPRK1, Maybridge library. Kappa-type opioid receptor (Homo sapiens), P41145. hit rate 0.4% among 16,000. AID 652031, 2013. inhibition, % at 9 µM. OPRK1 cells, antagonist mode, fluorescence readout; in the data active = inhibition above about 50%
NOTCH ag = agonists of NOTCH signaling | activation, % at 2.5 µM | NOTCH signaling luciferase reporter cells, luminescence | hit rate 0.4% among 15,000; in the data active = activation above about 2.2%
* = called active by the depositor; · = no result shown. Hits are enriched below; roughly 2.2% of the tested compounds scored in any of these assays.

SMILES	S1P1 agonist	TLR4-MyD88 inh	KOR antag MB	NOTCH ag
O=[N+]([O-])/C=C/c1c(-c2ccc3ccccc3c2)[nH]c2ccccc12	34	-3	-2	0
COc1cc(/C=C/C(=O)Nc2ccc(Cl)c(Cl)c2)cc(OC)c1OC	-58	-3	14	0
CSC(=N)n1nc(SC)nc1N	6	0	-5	2.8*
O=[N+]([O-])c1cc(C(F)(F)F)cc([N+](=O)[O-])c1N1CCSCC1	99*	6	-18	0
BrC1(Br)CC1(c1ccccc1)c1ccccc1	11	-4	25	0
O=C(Nc1cccc2[nH]ccc12)C1CCCCC1	0	-2	11	2.3*
C#CC(CC)(CC)N=Cc1cc(Br)ccc1OCC	123*	16	-5	·
N/C(=N\OC(=O)c1cccc(C(F)(F)F)c1)C1CSCCS1 (stereo not drawn)	-1	0	-7	·
Nc1ccc(C(F)(F)F)cc1N	4	-3	-6	0
CN(C)c1cc(NC(=O)Nc2ccccc2)c2ccccc2n1	-1	0	57*	-1
Nc1c(C(=O)c2ccccc2)sc2nsc(SCCN3CCCC3)c12	72	14	76*	-1
Cc1c(S(=O)(=O)c2ccc(Cl)cc2)csc1C(=O)N/N=C/c1cccs1	54	9	-30	1
O=[N+]([O-])c1cc(C2SCCS2)ccc1SC1CCCCC1	86*	-4	-22	0
CC(=O)Nc1onc(C)c1-c1nc(-c2ccc(Cl)cc2Cl)cs1	-4	6	50*	-1
COc1ccc(C(=O)Nc2ccccc2Sc2ccc(Cl)cc2[N+](=O)[O-])cc1OC	-8	3	-18	-1
O=C1/C(=C/C2CCCCC2)CCc2ccccc21	-14	-5	-19	0
CC(C)(C)c1ccc(NC(=O)c2ccc(N3C(=O)CSCC3=O)cc2)cc1	93*	·	0	0
C#CC(C)(C)NC(=O)/C=C\C(=O)O	10	7	-38	0
O=C1NC(=S)S/C1=C\c1cc([N+](=O)[O-])ccc1Sc1ccc(C(F)(F)F)cn1	108*	0	12	0
CS/C(=N\S(=O)(=O)c1ccccc1)Nc1c(C)nn(C)c1C	-12	-9	-1	0
Cc1onc(-c2ccccc2)c1C(=O)Nc1cc(C(F)(F)F)ccc1N1CCCC1	2	-6	-4	0
Brc1ccc(-n2cccc2)nc1	86*	2	-7	0
O=S(=O)(NCc1csc2ccc(Cl)cc12)c1ccc(C(F)(F)F)cc1	-5	5	-2	0
Cc1ccccc1NC(=O)NCc1ccccc1	16	8	13	0
COc1ccc(CCN2CC(C(=O)O)CC2=O)cc1OC (stereo not drawn)	-12	-2	-5	0
SMILES	S1P1 agonist	TLR4-MyD88 inh	KOR antag MB	NOTCH ag
CCC/C(O)=C(\C=N\c1ccc(C(=O)OC)o1)C(=O)OCC	83*	1	-5	0
COC(=O)c1ccsc1NC(=O)c1cncc(Br)c1	17	9	-5	-1
CC(=O)Nc1ccc(S(=O)(=O)Nc2cc(C(F)(F)F)cc(C(F)(F)F)c2)cc1	-22	-6	-5	-1
O=C(Nc1ccccc1C(=O)c1ccccc1)c1ccc(Cl)cc1	-17	0	-8	0
NC1=NC(=O)C(CC(=O)Nc2cccc3ccccc23)S1 (stereo not drawn)	-9	-6	20	0
COc1cc(C(=O)NC2CC(C)CC(C)(C)C2)cc(OC)c1OC (stereo not drawn)	109*	5	-29	-1
Cn1c(-c2ncc(C(F)(F)F)cc2Cl)n[nH]c1=S	93*	-5	15	0
COc1ccc(-c2nc(N(C)c3ccccc3)[nH]c(=O)c2C#N)cc1	18	-1	4	3.5*
Cc1nnsc1-c1nnc(C2CCCCC2)o1	-2	-19	-10	3.8*
O=[N+]([O-])/C=C/c1c2ccccc2cc2ccccc12	24	-20	72*	-1
O=C(O)CNC(=O)c1ccc(NC(=O)c2cccs2)cc1	-5	-3	-6	-1
COc1ccccc1NC(=S)NCCC(=O)O	0	0	0	1
S=C(NNc1c(Cl)cncc1Cl)Nc1ccc(Cl)cc1Cl	119*	-6	62*	-2
Cc1cn(CCC(=O)NCc2ccc3c(c2)OCO3)c2ccccc12	-9	-3	-27	3.5*
O=C(/C=C/c1ccc(OC(F)(F)F)cc1)NNC(=O)c1ccc(Cl)cc1	-2	14	15	0
OCCCNNC(=S)Nc1ccc(Cl)cc1Cl	9	2	24	0
COc1cc(C=N/C(C#N)=C(/C#N)NCC(C)(C)C)cc(Br)c1O	-25	-17	-17	0
COc1ccc(Oc2ccc([N+](=O)[O-])c(Oc3ccc(OC)cc3)n2)cc1	88*	-2	2	-1
O=[N+]([O-])c1cc(C2SCCS2)ccc1Sc1ccc(Cl)cc1	21	6	10	0
O=C(CCc1cc(C(F)(F)F)cc(C(F)(F)F)c1)N/N=C/c1ccc2c(c1)OCO2	-9	2	5	0
O=[N+]([O-])c1ccc(-c2csc(-c3ccc(-c4cccs4)s3)n2)cc1	13	6	7	0
S=c1[nH]c(=S)c2ccccc2[nH]1	-4	0	0	0
O=C(NCc1ccc(-c2cccs2)s1)c1ccc(Cl)cc1	-19	2	-20	-1
CC(=O)c1ccc(NC(=O)CSCC(=O)O)cc1	-3	-6	11	1
Cc1ccc(C)c(Nc2n[nH]c(=S)s2)c1	-8	-8	-2	·
SMILES	S1P1 agonist	TLR4-MyD88 inh	KOR antag MB	NOTCH ag
Clc1ccc(CSc2nnc(-n3cccc3)s2)cc1	80*	0	-13	0
CCOC(=O)NC(=O)/C(C#N)=C/Nc1ccc(OC(F)(F)F)cc1	20	-1	11	-1
S=C(SCc1ncon1)N1CCCC1	83*	10	-11	-1
OC(CN1CCN(Cc2c(F)cccc2Cl)CC1)Cn1ccc2ccccc21 (stereo not drawn)	9	-7	2	2.7*
O=S(=O)(c1ccc(Cl)s1)N1CCN(C(c2ccccc2)c2ccccc2)CC1	-8	2	-10	6.4*
O=C1/C(=C/c2cccs2)CC/C1=C\c1cccs1	81*	6	4	0
COc1ccccc1C1CCN(Cc2ccc3c(c2)CCC(C)(C)O3)CC1	-2	-2	75*	0
O=S(=O)(Cc1cccc(C(F)(F)F)c1)NCc1cccs1	16	-4	-12	0
CCOC(=O)/C(C#N)=C/Nc1nc2ccc(C)cc2s1	87*	-8	0	0
O=[N+]([O-])c1cnc(Sc2ccc(C(F)(F)F)cn2)s1	-24	0	15	-1
Cc1nc(-c2nc(-c3ccnc(SCC(=O)Nc4ccc(Cl)cc4)n3)cs2)cs1	10	-12	-13	-1
N#Cc1cccnc1NNC(=O)COCC(=O)O	-12	3	83*	-1
S=c1n(CN2CCCCC2)nc(Nc2ccccc2)n1-c1ccccc1	-3	2	2	0
O=C(Oc1ccc([N+](=O)[O-])cc1C1SCCS1)c1ccc(Cl)cc1	1	3	3	-1
O=C(Oc1cccc2c1C(=O)C=CC2=O)c1ccccc1	102*	-4	-1	-1
CC(C)(C)OC(=O)Nc1nnc(C(F)(F)C(F)(F)C(F)(F)F)s1	-6	5	9	0
O=C(Nc1ccc(-c2cnco2)cc1)c1csc([N+](=O)[O-])c1	105*	6	3	0
Cc1cc(NS(=O)(=O)c2ccc(C(F)(F)F)cc2Cl)no1	-15	1	11	0
O=C(N/C(=C\c1ccc(-c2ccc([N+](=O)[O-])cc2)o1)c1nc2ccccc2[nH]1)c1ccccc1	68	50*	113*	-1

Source: PubChem BioAssay (The Scripps Research Institute Molecular Screening Center)
